Hits are enriched below; roughly 7% of the tested compounds scored in any of these assays.
ADAM10 inh = ADAM10 inhibition, QFRET primary screen; inhibition, % at 7 µM; recombinant ADAM10, EDANS/DABCYL FRET peptide cleavage, 3 h; 370,000 tested, 0.62% active; O14672;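 active means inhibition above a per-campaign cutoff equal to the mean of compounds falling between control-based bounds plus 3 SD, cut at about 20% in these data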
Target sequence (O14672 214-748 limits assumed): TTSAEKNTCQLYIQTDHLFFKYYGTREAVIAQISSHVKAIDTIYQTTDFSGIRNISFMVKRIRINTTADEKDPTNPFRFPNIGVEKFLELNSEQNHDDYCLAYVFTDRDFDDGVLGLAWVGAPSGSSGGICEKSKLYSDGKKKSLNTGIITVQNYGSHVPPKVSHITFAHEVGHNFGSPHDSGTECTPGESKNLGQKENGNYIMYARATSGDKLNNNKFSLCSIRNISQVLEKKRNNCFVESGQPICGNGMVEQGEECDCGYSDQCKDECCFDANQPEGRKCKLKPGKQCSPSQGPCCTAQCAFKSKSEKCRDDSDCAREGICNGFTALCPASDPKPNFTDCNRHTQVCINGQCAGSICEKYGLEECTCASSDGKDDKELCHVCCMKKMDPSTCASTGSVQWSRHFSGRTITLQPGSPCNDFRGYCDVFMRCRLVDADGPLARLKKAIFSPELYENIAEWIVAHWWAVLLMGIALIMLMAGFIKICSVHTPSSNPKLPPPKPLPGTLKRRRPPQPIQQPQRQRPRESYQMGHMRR
KLK7 zymogen act = activators of human kallikrein-7 zymogen; P49862; purified proKLK7, EDANS-DABCYL substrate fluorescence; 100% is mature enzyme control, 0% vehicle; activation, % at 7 µM; 370,000 tested, 0.9% active; AID 652039;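 active means activation above the mean of all tested compounds plus 3 SD, computed per campaign excluding outliers beyond control limits, cut at about 13% in these data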
NR3A LBD binder = NR3A (human) ligand-binding domain modulation; NR3A LBD differential scanning fluorimetry, Tm shift; 0% = protein alone, 100% = glycine-bound protein; Tm shift relative to glycine control, % at 25 µM; 340,000 tested, 2.5% active;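 active means melting temperature shift of at least 10% of the positive control shift, at one fixed dose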
AHR act = activates the human aryl hydrocarbon receptor. P35869. AHR-responsive luciferase reporter cells, luminescence. activation, % at 5 µM. 320,000 tested, 2.5% active. AID 2796; in the data active means activation above about 47%
rCAG binder = r(CAG) repeat RNA binding. TO-PRO-1 dye displacement fluorescence. 370,000 tested, 1.3% active. inhibition, % at 3 µM. AID 651821;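 active means inhibition above the plate cutoff, the mean of all test compounds on that plate plus 3 SD, cut at about 35% in these data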;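 further: higher means more dye released from RNA so lower well fluorescence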
ADAM17 inh = ADAM17 inhibition, QFRET primary screen. recombinant ADAM17, EDANS/DABCYL FRET peptide cleavage. P78536. 370,000 tested, 0.83% active. inhibition, % at 6.95 µM;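 active means inhibition above the mean of compounds lying between control limits plus 3 SD, set per campaign, cut at about 8.5% in these data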
ADAM10 confirm = human ADAM10 inhibition, confirmation | AID 743208 | shares compounds with ADAM10 inh | inhibition, % at 6.95 µM | ADAM10 QFRET peptide cleavage, EDANS fluorescence | 2,100 tested, 1% active;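 active means inhibition above about 20% chosen separately for each screening run, limit read from the data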
ADAM17 ctr = ADAM17 inhibition, counter-screen for ADAM10 exosite hits. ADAM17 QFRET peptide cleavage, EDANS fluorescence. inhibition, % at 6.95 µM. shares compounds with ADAM10 inh. 2,100 tested, 0.5% active;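 active means mean triplicate inhibition above the solvent-only control wells' mean plus 3 SD, cut at about 12% in these data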
Large screens that a line does not name were inactive (follow-up assays come after a bar, where shown).

N#Cc1ccc(CN(Nc2ccccc2)c2ccccc2)cc1	ADAM10 inh 27 (no result: NR3A LBD binder, AHR act) | ADAM10 confirm inactive | ADAM17 ctr inactive
O=S(=O)(NC1CCCCC1NS(=O)(=O)c1ccc(F)cc1)c1ccc(F)cc1 (centres undefined)	ADAM10 inh 20 | ADAM10 confirm inactive | ADAM17 ctr inactive
CC1(C)C=Cc2c(ccc3c2OC[C@H](c2ccc(O)cc2O)C3)O1	ADAM10 inh 28, NR3A LBD binder 19 | ADAM10 confirm inactive | ADAM17 ctr inactive
Cn1c(=O)oc2cc(S(=O)(=O)N3CCN(C(=O)C4CCCO4)CC3)ccc21 (centres undefined)	none (no result: NR3A LBD binder, AHR act)
COC(=O)c1cc2c(c3c4cc(F)ccc4n(S(=O)(=O)c4ccccc4)c13)C(=O)N(Cc1ccccc1)C2	none (no result: NR3A LBD binder, AHR act)
CCCOc1ccc(C(=O)CCC(=O)OCC(=O)N2CCN(S(=O)(=O)c3ccc(C)cc3C)CC2)cc1	ADAM10 inh 21 (no result: AHR act) | ADAM10 confirm inactive | ADAM17 ctr inactive
CC(=O)N1C[C@@H](CO)[C@@H](N(C)C(=O)Nc2cccc3ccccc23)C[C@H]1c1ccccc1	none (no result: NR3A LBD binder, AHR act)
COc1cccc(NC(=S)NNC(=O)c2ccccc2OC(F)F)c1	ADAM10 inh 21 | ADAM10 confirm inactive | ADAM17 ctr inactive
CCCOc1ccc(/C=N/Nc2ccccc2[N+](=O)[O-])c(O)c1	none
O=C(C1=C[C@H](c2ccc(Br)cc2)C[C@H](OCCCCO)O1)N1CCN(Cc2ccc3c(c2)OCO3)CC1	none (no result: ADAM10 inh, KLK7 zymogen act, rCAG binder, ADAM17 inh)
N#CCCSc1nc(N2CCOCC2)c2c(c1C#N)CCCC2	none
O=C(Cc1cccc(C(F)(F)F)c1)Nc1cccc(S(=O)(=O)N2CCCC2)c1	ADAM10 inh 20 | ADAM10 confirm inactive | ADAM17 ctr inactive
O=C(NCc1cn(-c2ccccc2)nc1-c1ccc(F)cc1)c1cccc([N+](=O)[O-])c1	ADAM10 inh 21 | ADAM10 confirm inactive | ADAM17 ctr inactive
Cc1cccc(N2CCN(S(=O)(=O)c3ccc4c(c3)NC(=O)CS4)CC2)c1C	ADAM10 inh 23 | ADAM10 confirm inactive | ADAM17 ctr inactive
COc1ccccc1/C=C1\SC(=S)N(CCC(=O)Nc2cccc(O)c2)C1=O	ADAM10 inh 23 | ADAM10 confirm inactive | ADAM17 ctr inactive
Cc1nnsc1Sc1ccccn1	none
Cc1cccc(OCC(C)CN2CCC(C(O)(c3ccccc3)c3ccccc3)CC2)c1 (centres undefined)	none (no result: NR3A LBD binder, AHR act)
Cn1cccc1C(=O)N1CCN(S(=O)(=O)c2ccc(Cl)s2)CC1	none (no result: NR3A LBD binder, AHR act)
COC(=O)C1=C(C)N(Cc2cccc(C(F)(F)F)c2)C(=NCc2cc(OC)c(OC)c(OC)c2)NC1c1ccccc1 (centres undefined)	none (no result: NR3A LBD binder, AHR act)
COc1cc(/C=C2\SC(=S)N(CCC(=O)Nc3cccc(O)c3)C2=O)cc(OC)c1OC	ADAM10 inh 21 | ADAM10 confirm inactive | ADAM17 ctr inactive
CC(C)C[C@H](NC(=O)c1[nH]cnc1C(=O)N[C@H](C)c1ccccc1)C(=O)OC(C)(C)C	ADAM10 inh 25 | ADAM10 confirm inactive | ADAM17 ctr inactive
CC(=O)N1c2c(cc(Br)cc2S(=O)(=O)NCc2ccccc2)CC1C (centres undefined)	none
CCN(CC)C(=O)CC[C@H]1CC[C@]2(CCCN(C(=O)c3cccnc3)C2)O1	none (no result: NR3A LBD binder, AHR act)
C[C@H](CO)N1C[C@H](C)[C@@H](CN(C)C(=O)Nc2ccc(C(F)(F)F)cc2)Oc2c(NC(=O)Nc3ccc4c(c3)OCO4)cccc2C1=O	none
C=CCC[C@H](CCCCC)OC(=O)/C=C/[C@@H](O)[C@H](O)C[C@@H](O)CC=C	ADAM10 inh 21 (no result: NR3A LBD binder, AHR act) | ADAM10 confirm inactive | ADAM17 ctr inactive
O=C(NCc1cccs1)C1CCC(CNS(=O)(=O)c2cccc3cccnc23)CC1 (centres undefined)	none (no result: NR3A LBD binder, AHR act)
COc1cc(OC)c(C(=O)N/N=C/c2ccoc2)cc1OC	none
CCOC(=O)/C(C#N)=C1\SS/C(=C(/C#N)C(=O)OCC)S1	none (no result: ADAM10 inh, KLK7 zymogen act, NR3A LBD binder, rCAG binder, ADAM17 inh)
CC(=O)NC(c1ccccc1)c1nc(-c2ccc(Cl)cc2)cs1 (centres undefined)	none (no result: NR3A LBD binder, AHR act)
C#CCn1c(S(=O)(=O)Cc2ccc(C)cc2)nc(-c2ccccc2)c1-c1ccccc1	ADAM10 inh 23 | ADAM10 confirm inactive | ADAM17 ctr inactive
CNC(=S)NNC(=O)c1noc(C)c1C(=O)N1CCN(C(c2ccccc2)c2ccccc2)CC1	ADAM10 inh 32 | ADAM10 confirm inactive | ADAM17 ctr inactive
Cc1ccc(-c2cc3c(N=O)c4ccccc4c-3n[nH]2)cc1	none
Cc1cc(C)c2c(=O)n3c(nc2c1)C(Cc1ccc(O)cc1)NC(=O)c1cc2ccccc2cc1-3 (centres undefined)	ADAM10 inh 23 (no result: NR3A LBD binder, AHR act) | ADAM10 confirm 21 | ADAM17 ctr inactive
O=C(C(=O)N1CCN(S(=O)(=O)c2ccc(Cl)cc2)CC1)c1cccc(C(F)(F)F)c1	none (no result: NR3A LBD binder, AHR act)
CCOc1ccc(CC(=O)NNC(=S)Nc2ccccc2)cc1Br	ADAM10 inh 20, NR3A LBD binder 13 | ADAM10 confirm inactive | ADAM17 ctr inactive
Cc1cccc(C)c1-c1ccc(CN2C(CC(C)C)C(=O)N(Cc3cn(CCO)nn3)CCS2(=O)=O)cc1 (centres undefined)	ADAM10 inh 22 (no result: AHR act) | ADAM10 confirm inactive | ADAM17 ctr inactive
C=CCC[C@@H](Cc1ccc(F)cc1)C(=O)OC[C@H](Cc1c[nH]c2ccccc12)NC(=O)[C@@H](CC=C)CC(=O)NCCO	ADAM10 inh 25 | ADAM10 confirm inactive | ADAM17 ctr inactive
COCC(=O)Nc1ccc2c(c1)C(=O)N(C)[C@@H]1CC[C@@H](CC(=O)OC)O[C@H]1CO2	none (no result: NR3A LBD binder, AHR act)
Cc1ccc(-c2cc(=O)c3cc(Cl)ccc3[nH]2)cc1	none (no result: ADAM10 inh, KLK7 zymogen act, NR3A LBD binder, rCAG binder, ADAM17 inh)
O=C(C#Cc1ccccc1)Nc1ccc(F)cc1	none
CCCCOC(=O)C1=C(C)N(C)C(=O)NC1c1cc2c(cc1Br)OCO2 (centres undefined)	none (no result: NR3A LBD binder, AHR act)
CC(=O)N1c2ccc(S(=O)(=O)NCC3CCC(C(=O)NCc4ccc(C)cc4)CC3)cc2CC1C (centres undefined)	ADAM10 inh 74 | ADAM10 confirm inactive | ADAM17 ctr inactive
COc1cc(C2c3c(-c4cc(Cl)c(C)cc4O)n[nH]c3C(=O)N2Cc2cccnc2)ccc1O (centres undefined)	ADAM10 inh 21 | ADAM10 confirm inactive | ADAM17 ctr inactive
CCOc1ccc(NC(=S)N(Cc2ccc(Cl)cc2)Cc2ccco2)cc1	ADAM10 inh 24 | ADAM10 confirm inactive | ADAM17 ctr inactive
CC(=O)c1cc2c(cc1NC(=O)c1ccc(C)cc1)OCO2	none (no result: ADAM10 inh, KLK7 zymogen act, NR3A LBD binder, rCAG binder, ADAM17 inh)
